Assay outcomes deposited in PubChem by The Scripps Research Institute Molecular Screening Center.
Compounds with a hit are over-represented: about 4.1% of the library has one in this group of screens.
ssDAF12 agonist: S. stercoralis DAF-12 activation, primary screen. activation, % at 6.8 µM. 1% of 370,000 active. HEK293 ssDAF-12/GRIP1 lit1-tk-luc reporter, luminescence; % of 3 µM dafachronic acid response. AID 652126;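 active = activation above the mean over all tested compounds plus 3 SD, cut at about 0.9% in these data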
DAX1 inh-1: NR0B1 (DAX1) inhibition | P51843 | inhibition, % at 6.75 µM | 0.99% of 340,000 active | HEK293 Gal4-DAX1 luciferase reporter, luminescence;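 active = inhibition above the mean over all tested compounds plus 3 SD, cut at about 4.2% in these data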;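 also: inhibition shows as a rise in luminescence from relieved DAX1 repression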
Target sequence (P51843 207-470 limits assumed): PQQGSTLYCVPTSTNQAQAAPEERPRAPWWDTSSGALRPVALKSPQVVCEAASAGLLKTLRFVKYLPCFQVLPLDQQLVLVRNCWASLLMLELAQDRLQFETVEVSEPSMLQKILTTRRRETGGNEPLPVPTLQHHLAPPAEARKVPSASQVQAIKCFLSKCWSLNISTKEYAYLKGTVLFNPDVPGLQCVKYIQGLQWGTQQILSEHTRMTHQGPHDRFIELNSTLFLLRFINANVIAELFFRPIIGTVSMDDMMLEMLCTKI
DAX1 inh-2: DAX1 (NR0B1) inhibition, primary screen. HEK293T StAR-luciferase reporter, SF-1/DAX-1 repression relief. AID 652010. inhibition, % at 6.8 µM. 1.1% of 370,000 active;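 active = inhibition above the mean over all tested compounds plus 3 SD, cut at about 3.6% in these data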;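 also: higher inhibition means more luminescence from relief of DAX-1 repression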
hcDAF-12 act: activators of H. contortus DAF-12 nuclear receptor. HEK293 hcDAF-12 lit1-tk-luc reporter, luminescence; 0% DMSO, 100% Δ7-dafachronic acid. activation, % at 6.8 µM. 1.4% of 370,000 active. AID 652067;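 active = activation above the mean of all tested compounds plus 3 SD, cut at about 5.5% in these data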
hgDAF-12 ag: activates the H. glycines DAF-12 receptor ligand-binding domain; 1.8% of 370,000 active; AID 687014; activation, % at 6.8 µM; HEK293 GAL4-hgDAF12 UAS-luciferase reporter, agonist luminescence; normalized to butyrate control;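 active = activation above a cutoff set at the mean of all screened compounds plus 3 SD, cut at about 10% in these data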
DAX1 inh confirm: NR0B1 (human) inhibition, confirmation | shares compounds with DAX1 inh-2 | inhibition, % at 6.8 µM | AID 652134 | 87% of 2,400 active | HEK293T StAR-promoter luciferase reporter, SF-1/DAX-1 repression;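 active = inhibition above the average of every tested compound plus 3 SD, cut at about 3.8% in these data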;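 also: active compounds raise luminescence by relieving repression of the StAR reporter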
SF1 AF2mut Luc: counter-screen for DAX1 inhibitors: nonselective inhibitors with SF-1 AF2 mutant. shares compounds with DAX1 inh-2. HEK293 StAR-luciferase, luminescence. 78% of 2,400 active. inhibition, % at 6.8 µM;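 active = inhibition above the mean of all tested compounds plus 3 SD, cut at about 3% in these data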
LXR ag: counter-screen for hcDAF-12 agonists: agonists of human LXR-beta; shares compounds with hcDAF-12 act; HEK293 Gal4-LXR tk-luc reporter, luminescence, 24 h; normalized: DMSO 0%, positive control 100%; activation, % at 6.8 µM; 3,400 tested, under 10 active;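 active = mean percent activation of the reporter above a cutoff set as the average over tested compounds plus their standard deviation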
Target sequence (P55055 whole entry, looked up, the tested form may be a part): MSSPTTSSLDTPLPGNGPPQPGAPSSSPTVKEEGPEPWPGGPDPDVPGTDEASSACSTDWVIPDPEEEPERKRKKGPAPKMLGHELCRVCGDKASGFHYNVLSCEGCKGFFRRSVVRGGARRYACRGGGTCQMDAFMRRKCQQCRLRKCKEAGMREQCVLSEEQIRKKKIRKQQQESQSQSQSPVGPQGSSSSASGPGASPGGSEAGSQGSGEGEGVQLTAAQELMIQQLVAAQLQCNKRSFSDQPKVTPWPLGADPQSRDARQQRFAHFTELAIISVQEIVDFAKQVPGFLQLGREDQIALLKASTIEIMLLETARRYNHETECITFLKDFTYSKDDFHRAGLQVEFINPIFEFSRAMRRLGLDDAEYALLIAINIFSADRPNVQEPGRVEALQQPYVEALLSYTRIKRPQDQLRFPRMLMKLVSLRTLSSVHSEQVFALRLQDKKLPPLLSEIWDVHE
hcDAF12 conf: hcDAF-12 agonism, confirmation assay | shares compounds with hcDAF-12 act | HEK293 hcDAF-12 lit1-tk-luc reporter, luminescence; % of Δ7-dafachronic acid response | activation, % at 6.8 µM | 61% of 3,400 active | AID 743032;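 active = mean activation across triplicate tests above the threshold derived from the earlier primary screen, cut at about 5.5% in these data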
hgDAF12 ag: hgDAF-12 agonism, confirmation assay; shares compounds with hgDAF-12 ag; HEK293 GAL4-hgDAF12 luciferase reporter, agonist mode; percent of butyrate response; activation, % at 6.8 µM; 80% of 3,300 active;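 active = mean activation over triplicate wells above the hit cutoff derived from the earlier primary screen, cut at about 11% in these data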
LXRb DAF12 ctr: counter-screen for DAF-12 agonists: agonists of human LXR-beta; shares compounds with hgDAF-12 ag; HEK293 Gal4-LXR luciferase reporter, 24 h; activation, % at 6.8 µM; 3,300 tested, under 10 active;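 active = mean activation of the triplicate above a set limit carried over from the primary screen, none filed active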
A number is an active result; - = inactive; . = not tested or not shown.

SMILES	ssDAF12 agonist	DAX1 inh-1	DAX1 inh-2	hcDAF-12 act	hgDAF-12 ag	DAX1 inh confirm	SF1 AF2mut Luc	LXR ag	hcDAF12 conf	hgDAF12 ag	LXRb DAF12 ctr
CN(C)CCn1c2c(c(SCC(=O)N3CCc4ccccc43)nc1=O)CCCC2	-	-	-	-	-	.	.	.	.	.	.
CC(Cc1ccccc1)NC(=O)CSc1nc2nc3c(cc2c(=O)n1-c1ccccc1)COC(C)(C)C3 (stereo not given)	-	-	-	-	-	.	.	.	.	.	.
O=C(CNS(=O)(=O)c1cccs1)N1CCCCC1	-	-	-	-	-	.	.	.	.	.	.
CCCN1C(=O)c2[nH]nc(-c3ccccc3)c2C1c1ccc(Br)cc1 (stereo not given)	-	.	-	-	-	.	.	.	.	.	.
C(=CCSc1ccccn1)CSc1ccccn1	-	.	-	-	-	.	.	.	.	.	.
CC(OC(=O)c1cccnc1SCc1cc(=O)n2ccccc2n1)c1ccccn1 (stereo not given)	-	-	-	-	-	.	.	.	.	.	.
O=C(c1cnn2c(C(F)F)cc(-c3ccccc3)nc12)N1CCOCC1	-	-	-	-	-	.	.	.	.	.	.
C=C(C)CSc1nnc(-c2cc(-c3ccc(OC)cc3)n[nH]2)n1N	-	.	-	-	-	.	.	.	.	.	.
COc1ccc(C(=O)Nc2nc3ccc(OC)cc3s2)cc1	-	-	-	-	-	.	.	.	.	.	.
c1coc(-c2cc3nc(NC4CCCCC4)ccn3n2)c1	1.2	.	10	10	22	15	10	-	12	19	-
CC1(C)CC(=O)C(C#N)=C(NCCCO)C1	-	-	-	-	-	.	.	.	.	.	.
COc1ccc(N=CC2=C(O)c3ccccc3C2=O)cc1	1.1	-	6.0	13	11	-	-	-	6.1	.	.
COc1ccc(C(=O)Nc2nnc(SCC(=O)Nc3ccc(NC(C)=O)cc3)s2)c(OC)c1	-	9.3	12.7	8.7	14.5	13.6	7.2	-	7.6	19.1	-
O=C(Nc1nc2c(s1)CCCC2)c1ccc2ncsc2c1	1.0	-	8.0	6.2	15.7	10.2	3.2	.	.	11.5	-
O=C(Nc1nc2cc3c(cc2s1)OCO3)C1CCCCC1	-	-	12	9.8	14	15	7.7	-	-	16	-
O=C(/C=C1\OCc2ccccc21)c1ccccc1	1.3	.	5.6	9.5	19	7.2	4.8	-	11	17	-
NC(=O)c1ccc(OCc2ccccc2)nc1	-	-	5.0	-	15.0	5.8	3.3	.	.	11.4	-
COc1ccc2oc(C(=O)NC3CCCCC3)c(C)c2c1	-	-	6.2	5.8	16.2	7.0	5.9	.	.	13.9	-
Cc1cccc(C(=O)Nc2c(-c3ccccc3)nc3ncccn23)c1	-	.	-	-	-	.	.	.	.	.	.
COc1cc2ccccc2cc1C(=O)NCC(c1cccs1)N(C)C (stereo not given)	-	-	10	6.4	15	12	7.1	.	.	16	-
COc1ccc(/C=C2/CN(Cc3ccc(OC)cc3OC)C3=N[C@H](c4ccccc4)CC(=O)N32)cc1	-	.	-	-	-	.	.	.	.	.	.
CC(C)C(=O)Nc1ccc2nn(-c3ccccc3)nc2c1	1.0	-	12.5	8.8	21.6	13.4	7.3	-	8.4	18.7	-
CCN=c1scc(-c2ccc(F)cc2)n1/N=C/c1ccccn1	-	-	6.8	-	21	7.2	4.8	.	.	-	-
O=C(NCc1ccccc1)OCCN1C(=O)CCC12CCC(c1ccc(Cl)cc1)CC2 (stereo not given)	-	.	-	-	-	.	.	.	.	.	.
Cc1ccnc(N2C(=O)c3ccccc3C2O)c1 (stereo not given)	-	-	7.1	6.7	16	11	7.4	-	-	16	-
SMILES	ssDAF12 agonist	DAX1 inh-1	DAX1 inh-2	hcDAF-12 act	hgDAF-12 ag	DAX1 inh confirm	SF1 AF2mut Luc	LXR ag	hcDAF12 conf	hgDAF12 ag	LXRb DAF12 ctr
O=c1c(-c2ccco2)nc2ccccc2n1C(c1ccccc1)c1nc2ccccc2[nH]1 (stereo not given)	-	.	4.7	-	16.4	-	-	.	.	-	-
O=C(N[C@H](C(=O)N1CCC[C@H]1C(=O)NCc1ccccc1)c1ccccc1)c1ccc(Cl)cc1Cl	-	.	-	-	-	.	.	.	.	.	.
CN(C)c1ccc2c(=O)c3ccccc3oc2n1	-	.	7.8	7.9	13	13	5.9	-	8.4	22	-
Cc1ccc2nc(N3C(=O)C(O)=C(C(=O)c4ccco4)C3c3cccs3)sc2c1 (stereo not given)	-	-	5.3	9.1	13.3	5.9	-	-	-	.	.
C=CCOc1ccc(/C=N/Nc2ccccn2)cc1OC	-	-	5.3	-	14	4.7	-	.	.	11	-
COc1ccc(C(=O)NCCNc2ccccc2[N+](=O)[O-])cc1	-	-	8.0	-	19	14	6.7	.	.	15	-
COc1ccc2cc3cc(C(=O)N4CCCCC4C)oc3nc2c1 (stereo not given)	-	-	10.6	-	14.0	10.1	5.3	.	.	17.3	-
COc1ccc(/C=N\NC(=O)CCc2c(C)n[nH]c2C)c(OC)c1OC	-	-	-	-	-	.	.	.	.	.	.
CC(C)(C)c1ccc(C(=O)NNC(=O)C2CCCCC2)cc1	-	-	-	-	-	.	.	.	.	.	.
NC(=O)c1nsc(C(=O)N(c2ccc3c(c2)OCCO3)C(C(=O)NCC2CCCO2)c2ccc(F)cc2)c1N (stereo not given)	-	-	-	-	-	.	.	.	.	.	.
CCCCCC1(C)NC(=S)N(c2ccccc2)N1 (stereo not given)	-	-	-	-	-	.	.	.	.	.	.
CCOC(=O)Cn1cc(CN2CCS(=O)(=O)N(Cc3ccc(F)cc3)C(C(=O)OC)C2)nn1 (stereo not given)	-	.	-	-	-	.	.	.	.	.	.
Cc1nn(C(C)(C)C)c(C)c1/C=N/OC(=O)Nc1ccc(Cl)c(Cl)c1	-	-	-	-	-	.	.	.	.	.	.
COc1ccc(-c2csc(NC(=S)NC(=O)c3ccco3)n2)cc1	-	-	-	-	-	.	.	.	.	.	.
Cc1nc(NC(=O)c2csc3ccccc23)sc1C	1.5	-	5.1	13.2	23.7	11.5	5.0	-	9.7	20.3	-
Nc1c2c(nc3sc4c(c13)CCCCC4)CCCCC2	-	-	5.0	5.8	16.4	8.7	3.5	.	.	15.7	-
Cc1cc(C)cc(Cn2c3ccc(NC(=O)NCc4ccccc4)cc3c(=O)n2C)c1	-	.	-	-	-	.	.	.	.	.	.
